In the supplement of paper PMC11732987, “Enantioselective OTUD7B fragment discovery through chemoproteomics screening and high-throughput optimisation” (Communications Chemistry, 2025):
Unmarked numbers belong to inactive results.

Compound: ClCC(=O)N1CCC(CC#N)C1
Assay: log2 ratio of Biotin-Ahx-Ub-VS probe labelling (compound/DMSO); higher = less target engagement, active = hit call of the paper (q ≤ 0.05, log2 ratio ≤ -1)
Conditions: compound concentration: 50uM; treatment time: 3 h
Procedure: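 Round 2 competitive ABPP in HEK293T lysate. Purified HTC-D2B compounds were tested at 50 and 200 µM for 3 h, followed by Biotin-Ahx-Ub-VS enrichment and diaPASEF LC-MS/MS. Values are the average log2 ratio (compound/DMSO) from an unpaired t-test (n=3 treated, n=26 DMSO).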

Chain of UniProt P51784 (P51784 whole entry): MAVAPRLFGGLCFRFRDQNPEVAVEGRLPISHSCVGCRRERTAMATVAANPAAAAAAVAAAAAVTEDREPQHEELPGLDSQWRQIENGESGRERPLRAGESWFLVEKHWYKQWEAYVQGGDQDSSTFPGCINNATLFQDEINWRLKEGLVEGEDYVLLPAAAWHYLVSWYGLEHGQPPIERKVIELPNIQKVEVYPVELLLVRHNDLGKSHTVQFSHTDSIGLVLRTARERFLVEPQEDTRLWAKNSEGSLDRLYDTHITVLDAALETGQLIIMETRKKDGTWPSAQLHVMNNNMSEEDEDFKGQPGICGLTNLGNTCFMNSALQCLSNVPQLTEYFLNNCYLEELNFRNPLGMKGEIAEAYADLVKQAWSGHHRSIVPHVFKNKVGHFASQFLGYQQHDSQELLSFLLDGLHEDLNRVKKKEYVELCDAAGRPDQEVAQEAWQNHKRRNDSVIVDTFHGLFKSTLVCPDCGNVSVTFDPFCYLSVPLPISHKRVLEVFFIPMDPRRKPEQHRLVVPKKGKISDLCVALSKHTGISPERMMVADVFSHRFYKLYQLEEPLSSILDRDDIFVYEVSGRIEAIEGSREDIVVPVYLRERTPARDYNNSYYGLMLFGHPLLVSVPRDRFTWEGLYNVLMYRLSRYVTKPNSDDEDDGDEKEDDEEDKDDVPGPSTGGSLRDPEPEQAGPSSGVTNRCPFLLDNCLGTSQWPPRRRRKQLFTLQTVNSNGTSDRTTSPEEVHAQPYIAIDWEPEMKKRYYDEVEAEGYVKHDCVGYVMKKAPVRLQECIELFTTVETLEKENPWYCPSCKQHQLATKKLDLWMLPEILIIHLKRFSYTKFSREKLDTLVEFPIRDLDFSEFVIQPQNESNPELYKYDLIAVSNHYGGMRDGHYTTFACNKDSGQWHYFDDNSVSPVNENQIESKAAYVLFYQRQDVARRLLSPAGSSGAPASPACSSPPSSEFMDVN
Chain of UniProt Q70CQ2 (Q70CQ2 whole entry): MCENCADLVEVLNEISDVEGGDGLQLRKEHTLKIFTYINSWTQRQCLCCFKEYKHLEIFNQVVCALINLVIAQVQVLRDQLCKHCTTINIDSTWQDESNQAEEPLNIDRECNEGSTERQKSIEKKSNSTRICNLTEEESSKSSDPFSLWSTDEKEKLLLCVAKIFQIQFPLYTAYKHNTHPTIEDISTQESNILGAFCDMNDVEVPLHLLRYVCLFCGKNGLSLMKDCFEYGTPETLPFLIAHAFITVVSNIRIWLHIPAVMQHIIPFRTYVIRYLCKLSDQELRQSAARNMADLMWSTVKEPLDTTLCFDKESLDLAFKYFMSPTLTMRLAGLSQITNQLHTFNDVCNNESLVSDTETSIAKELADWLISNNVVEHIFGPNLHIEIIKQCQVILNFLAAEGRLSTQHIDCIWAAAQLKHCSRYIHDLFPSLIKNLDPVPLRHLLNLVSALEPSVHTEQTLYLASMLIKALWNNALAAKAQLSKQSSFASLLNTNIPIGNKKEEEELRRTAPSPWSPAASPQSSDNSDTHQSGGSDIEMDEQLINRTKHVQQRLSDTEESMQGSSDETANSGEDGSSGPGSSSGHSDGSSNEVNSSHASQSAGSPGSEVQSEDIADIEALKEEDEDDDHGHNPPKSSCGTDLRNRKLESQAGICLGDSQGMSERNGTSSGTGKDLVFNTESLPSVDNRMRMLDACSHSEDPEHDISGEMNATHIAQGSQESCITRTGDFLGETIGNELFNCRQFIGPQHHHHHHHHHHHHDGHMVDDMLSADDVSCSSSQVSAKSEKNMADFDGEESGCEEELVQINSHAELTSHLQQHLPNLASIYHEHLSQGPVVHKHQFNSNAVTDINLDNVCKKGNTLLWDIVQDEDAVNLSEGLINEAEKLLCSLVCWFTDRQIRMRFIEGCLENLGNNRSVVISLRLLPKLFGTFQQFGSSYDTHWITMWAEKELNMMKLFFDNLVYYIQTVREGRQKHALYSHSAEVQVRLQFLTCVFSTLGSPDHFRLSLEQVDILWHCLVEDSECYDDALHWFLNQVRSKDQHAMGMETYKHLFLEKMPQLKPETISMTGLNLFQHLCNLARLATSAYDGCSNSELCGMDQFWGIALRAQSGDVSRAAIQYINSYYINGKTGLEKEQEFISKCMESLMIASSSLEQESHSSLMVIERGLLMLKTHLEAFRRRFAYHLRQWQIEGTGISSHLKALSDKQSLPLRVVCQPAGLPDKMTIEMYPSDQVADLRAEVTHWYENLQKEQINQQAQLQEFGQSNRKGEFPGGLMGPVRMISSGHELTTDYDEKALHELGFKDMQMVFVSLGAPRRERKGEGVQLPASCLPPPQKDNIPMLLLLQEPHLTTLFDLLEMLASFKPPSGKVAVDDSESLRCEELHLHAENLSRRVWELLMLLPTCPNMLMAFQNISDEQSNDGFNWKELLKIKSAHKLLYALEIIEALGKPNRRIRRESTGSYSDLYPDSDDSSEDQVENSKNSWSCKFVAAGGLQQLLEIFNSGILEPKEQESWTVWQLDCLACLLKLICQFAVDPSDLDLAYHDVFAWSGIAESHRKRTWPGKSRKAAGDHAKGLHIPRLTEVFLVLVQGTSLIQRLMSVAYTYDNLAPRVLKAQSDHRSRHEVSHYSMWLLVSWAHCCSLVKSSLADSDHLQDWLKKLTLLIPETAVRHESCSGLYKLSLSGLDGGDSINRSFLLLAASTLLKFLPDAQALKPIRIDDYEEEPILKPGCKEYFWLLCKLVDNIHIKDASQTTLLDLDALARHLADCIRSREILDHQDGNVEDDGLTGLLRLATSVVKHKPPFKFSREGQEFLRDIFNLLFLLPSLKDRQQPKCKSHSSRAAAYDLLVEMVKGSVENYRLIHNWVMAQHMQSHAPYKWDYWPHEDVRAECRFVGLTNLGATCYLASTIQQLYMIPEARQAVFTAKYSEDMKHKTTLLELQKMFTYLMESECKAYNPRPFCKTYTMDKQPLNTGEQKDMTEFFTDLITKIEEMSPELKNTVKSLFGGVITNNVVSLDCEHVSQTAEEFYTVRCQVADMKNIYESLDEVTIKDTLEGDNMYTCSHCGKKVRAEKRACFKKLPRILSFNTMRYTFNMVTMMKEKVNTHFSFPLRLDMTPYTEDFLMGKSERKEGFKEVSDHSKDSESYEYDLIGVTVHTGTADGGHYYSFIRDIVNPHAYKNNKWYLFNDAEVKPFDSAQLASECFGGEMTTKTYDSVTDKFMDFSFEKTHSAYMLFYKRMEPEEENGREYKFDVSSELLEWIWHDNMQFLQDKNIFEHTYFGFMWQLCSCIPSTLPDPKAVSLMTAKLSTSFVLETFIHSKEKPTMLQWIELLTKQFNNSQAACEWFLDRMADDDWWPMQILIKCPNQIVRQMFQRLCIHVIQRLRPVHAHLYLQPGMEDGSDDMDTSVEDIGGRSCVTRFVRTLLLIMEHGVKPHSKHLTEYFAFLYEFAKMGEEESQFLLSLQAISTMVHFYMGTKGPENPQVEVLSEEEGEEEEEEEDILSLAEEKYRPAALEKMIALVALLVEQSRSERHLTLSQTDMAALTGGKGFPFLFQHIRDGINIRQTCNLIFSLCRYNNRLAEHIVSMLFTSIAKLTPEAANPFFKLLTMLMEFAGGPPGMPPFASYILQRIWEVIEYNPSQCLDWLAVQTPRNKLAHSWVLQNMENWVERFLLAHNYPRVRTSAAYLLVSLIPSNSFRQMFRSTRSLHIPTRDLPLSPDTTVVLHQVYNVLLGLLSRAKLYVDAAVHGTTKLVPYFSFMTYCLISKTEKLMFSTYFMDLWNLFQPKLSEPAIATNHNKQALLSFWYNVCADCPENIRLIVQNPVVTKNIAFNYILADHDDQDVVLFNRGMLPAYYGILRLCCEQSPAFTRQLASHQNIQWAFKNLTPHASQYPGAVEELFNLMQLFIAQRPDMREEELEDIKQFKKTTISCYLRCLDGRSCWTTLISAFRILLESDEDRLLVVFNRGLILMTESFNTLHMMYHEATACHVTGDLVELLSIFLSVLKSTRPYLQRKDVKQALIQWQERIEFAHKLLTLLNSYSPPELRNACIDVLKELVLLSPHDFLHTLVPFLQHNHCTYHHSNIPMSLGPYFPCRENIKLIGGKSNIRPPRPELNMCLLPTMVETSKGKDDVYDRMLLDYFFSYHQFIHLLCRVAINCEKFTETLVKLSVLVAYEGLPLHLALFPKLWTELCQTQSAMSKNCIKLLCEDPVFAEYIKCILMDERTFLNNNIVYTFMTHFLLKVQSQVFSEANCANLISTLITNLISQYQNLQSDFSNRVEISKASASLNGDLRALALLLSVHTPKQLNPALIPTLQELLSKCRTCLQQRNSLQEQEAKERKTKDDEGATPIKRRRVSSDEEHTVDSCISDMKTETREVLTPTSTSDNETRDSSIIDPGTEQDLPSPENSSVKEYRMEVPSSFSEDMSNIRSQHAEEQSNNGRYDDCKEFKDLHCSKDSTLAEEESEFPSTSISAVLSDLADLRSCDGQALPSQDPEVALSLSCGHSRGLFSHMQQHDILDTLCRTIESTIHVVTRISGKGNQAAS
Chain of UniProt Q8N6M0 (Q8N6M0 whole entry): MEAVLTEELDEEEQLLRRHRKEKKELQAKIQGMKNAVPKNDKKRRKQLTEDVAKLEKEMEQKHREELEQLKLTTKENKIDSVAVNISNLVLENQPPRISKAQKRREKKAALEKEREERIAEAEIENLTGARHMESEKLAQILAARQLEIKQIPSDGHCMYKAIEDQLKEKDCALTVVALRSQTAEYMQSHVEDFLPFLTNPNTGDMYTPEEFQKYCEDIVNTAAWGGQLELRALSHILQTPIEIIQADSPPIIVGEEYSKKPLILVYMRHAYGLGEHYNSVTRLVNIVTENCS
Chain of UniProt Q92905 (Q92905 whole entry, looked up): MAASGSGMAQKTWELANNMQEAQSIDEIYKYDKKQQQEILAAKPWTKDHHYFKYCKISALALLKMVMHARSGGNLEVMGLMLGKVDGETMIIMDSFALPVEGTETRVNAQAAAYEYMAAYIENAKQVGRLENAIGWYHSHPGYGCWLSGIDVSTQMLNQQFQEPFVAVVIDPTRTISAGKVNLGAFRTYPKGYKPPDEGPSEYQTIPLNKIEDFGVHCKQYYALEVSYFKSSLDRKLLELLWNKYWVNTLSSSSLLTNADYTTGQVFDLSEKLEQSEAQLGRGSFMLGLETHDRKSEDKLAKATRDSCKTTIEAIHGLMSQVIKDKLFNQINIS

Row | Target | log2 ratio of Biotin-Ahx-Ub-VS probe labelling
1 | UniProt P51784 | -0.0555
2 | USP34 (UniProt Q70CQ2) | 0.721
3 | USP25 (UniProt Q9UHP3) | -0.617
4 | BAP1 (UniProt Q92560) | -0.376
5 | USP16 (UniProt Q9Y5T5) | -0.133
6 | USP19 (UniProt O94966) | -0.285
7 | OTUD6B (UniProt Q8N6M0) | -0.197
8 | USP54 (UniProt Q70EL1) | -0.068
9 | COPS5 (UniProt Q92905) | -0.111

Same assay, conditions: compound concentration: 200uM; treatment time: 3 h

Row | Target | log2 ratio of Biotin-Ahx-Ub-VS probe labelling
10 | UniProt P51784 | -0.0925
11 | USP34 (UniProt Q70CQ2) | -0.382
12 | USP25 (UniProt Q9UHP3) | -2.11 (active)
13 | BAP1 (UniProt Q92560) | -0.502
14 | USP16 (UniProt Q9Y5T5) | -0.669
15 | USP19 (UniProt O94966) | -0.557
16 | OTUD6B (UniProt Q8N6M0) | -0.265
17 | USP54 (UniProt Q70EL1) | -0.954
18 | COPS5 (UniProt Q92905) | -0.11
